About 79,000 compounds went through this panel and 15% of them were active in at least one assay; those are over-represented in the sample as a whole. Activity calls are given as the source filed them. Cut-off read from the data, not from the text of the source: active = growth inhibition above about 70%; inactive = the rest.
Assays:
[1] = NCI Yeast Anticancer Drug Screen. Data for the rad52 strain (AID 147);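 note: 0% = growth of vehicle-treated control cultures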; settings: S. cerevisiae rad52 mutant growth inhibition, active compounds read high
Method in brief: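 Vehicle-treated cultures served as the reference for growth inhibition of compound-exposed yeast bearing a DNA repair mutation.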

[2] = NCI Yeast Anticancer Drug Screen. Data for the wt1 strain (AID 149);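 note: 0% = growth of vehicle-treated wt1 cultures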; settings: S. cerevisiae wt1 strain (SPY 50644) growth inhibition, active compounds read high
Method in brief: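 Compounds are added to wt1 yeast cultures. Growth is then measured. Inhibition is expressed relative to vehicle-treated controls.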

[3] = NCI Yeast Anticancer Drug Screen. Data for the rad50EPP+ strain (AID 151);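 note: 0% = growth of vehicle-treated control cultures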; settings: S. cerevisiae rad50 mutant strain, active compounds read high
Method in brief: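 In this screen, rad50EPP+ yeast were exposed to compounds. Growth inhibition was scored against vehicle-treated controls.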

[4] = NCI Yeast Anticancer Drug Screen. Data for the mgt1 strain (AID 153); settings: S. cerevisiae mgt1 mutant growth inhibition, active compounds read high
Method in brief: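 mgt1 strain exposed; growth vs vehicle control recorded as inhibition.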

[5] = NCI Yeast Anticancer Drug Screen. Data for the rad50 strain (AID 155);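 note: 0% = growth of vehicle-only cultures of the same strain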; settings: S. cerevisiae rad50 strain growth inhibition, active compounds read high
Method in brief: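 Inhibition values express reduced yeast growth in compound-treated cultures relative to vehicle-treated controls.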

[6] = NCI Yeast Anticancer Drug Screen. Data for the mec2-1 strain (AID 157); settings: S. cerevisiae mec2-1 strain, active compounds read high
Method in brief: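 Vehicle-treated cultures served as reference for growth inhibition of compound-exposed mec2-1 yeast.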

[7] = NCI Yeast Anticancer Drug Screen. Data for the rad14 strain (AID 159);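 note: 0% = growth of vehicle-treated control cultures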; settings: S. cerevisiae rad14 strain growth inhibition, active compounds read high
Method in brief: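 A mutant yeast strain defective in DNA damage repair is treated with compound; inhibition of its growth is scored against untreated, vehicle-exposed cultures.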

[8] = NCI Yeast Anticancer Drug Screen. Data for the sgs1 mgt1 strain (AID 161);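 note: 0% = growth of cultures given vehicle only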; settings: S. cerevisiae sgs1 mgt1 strain, active compounds read high
Method in brief: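 Test agents were incubated with a DNA-repair-mutant yeast strain. Growth was then read and compared against vehicle-treated controls.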

[9] = NCI Yeast Anticancer Drug Screen. Data for the CLN2oe strain (AID 163);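 note: 0% = growth of vehicle-only control cultures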; settings: S. cerevisiae CLN2oe strain, active compounds read high
Method in brief: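 Inhibition relative to vehicle-treated yeast is reported. Cells: strain with genetic alteration in cell-cycle control, grown with compound.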

[10] = NCI Yeast Anticancer Drug Screen. Data for the cln2 rad14 strain (AID 165);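 note: 0% = growth equal to vehicle treated cultures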; settings: S. cerevisiae cln2 rad14 strain, active compounds read high
Method in brief: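 Each compound was tested on cln2 rad14 yeast. Inhibition of growth was calculated against vehicle-exposed controls.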

[11] = NCI Yeast Anticancer Drug Screen. Data for the bub3 strain (AID 167); settings: S. cerevisiae bub3 mutant strain, active compounds read high
Method in brief: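 Steps: expose the mutant yeast strain to compound; grow alongside vehicle-treated cultures; measure growth; express inhibition against the vehicle cultures.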

[12] = NCI Yeast Anticancer Drug Screen. Data for the wt2 strain (AID 169);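 note: 0% = growth of vehicle-treated yeast cultures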; settings: S. cerevisiae wt2 strain growth inhibition, active compounds read high
Method in brief: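 Inhibition of yeast growth was determined after compound treatment, normalised to controls receiving only vehicle.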

[13] = NCI Yeast Anticancer Drug Screen. Data for the mlh1 strain (AID 171);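 note: 0% = growth of vehicle-treated control cultures of the same strain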; settings: S. cerevisiae mlh1 strain growth inhibition, active compounds read high
Method in brief: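 Vehicle-normalised growth inhibition of a repair- or checkpoint-altered yeast strain following compound treatment.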

[14] = NCI Yeast Anticancer Drug Screen. Data for the sgs1 strain (AID 173);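 note: 0% = growth of vehicle-only control cultures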; settings: S. cerevisiae sgs1 mutant, active compounds read high
Method in brief: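 Screen format: yeast with repair or checkpoint alterations, compound exposure, growth read relative to vehicle.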

[15] = NCI Yeast Anticancer Drug Screen. Data for the mlh1 rad18 strain (AID 175); settings: S. cerevisiae mlh1 rad18 strain growth inhibition, active compounds read high
Method in brief: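 Vehicle-treated cultures served as the reference for growth inhibition in a yeast strain carrying DNA damage repair alterations exposed to each compound.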

[16] = NCI Yeast Anticancer Drug Screen. Data for the rad18 strain (AID 177); settings: S. cerevisiae rad18 mutant growth inhibition, active compounds read high
Method in brief: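 Test articles were incubated with altered yeast defective in DNA damage repair. Results are given as inhibition of growth versus vehicle.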

[17] = at 5.0 µM (retest, dose inferred, filed as 0.5)
[18] = at 50.0 µM (retest, dose inferred, filed as 5.0)

Measured: growth inhibition

Nc1ccc2cc(Br)ccc2c1Br
active: [6]; at 50.0 µM 90.2% | [11]; at 50.0 µM 88.5% | [15]; at 50.0 µM 91.2%
inactive: [1]; at 1.2 µM -6% | [1]; at 3.7 µM 1% | [1]; at 11.0 µM 1% | [1]; at 33.0 µM 3% | [1]; at 100.0 µM 52% | [2]; at 1.2 µM -2% | [2]; at 3.7 µM -3% | [2]; at 11.0 µM -3% | [2]; at 33.0 µM -5% | [2]; at 100.0 µM -1% | [3]; at 1.2 µM 1% | [3]; at 3.7 µM 7% | [3]; at 11.0 µM 23% | [3]; at 33.0 µM 19% | [3]; at 100.0 µM 49% | [4]; at 1.2 µM -4% | [4]; at 3.7 µM -1% | [4]; at 11.0 µM -1% | [4]; at 33.0 µM -1% | [4]; at 100.0 µM 4% | [5]; at 1.2 µM -2% | [5]; at 3.7 µM 1% | [5]; [17] 13% | [5]; at 11.0 µM 8% | [5]; at 33.0 µM 2% | [5]; [18] 27% | [5]; at 50.0 µM 4.6% | [5]; at 100.0 µM 26% | [6]; at 1.2 µM 0% | [6]; at 3.7 µM -1% | [6]; [17] -5% | [6]; at 11.0 µM -2% | [6]; at 33.0 µM -2% | [6]; [18] 1% | [6]; at 100.0 µM 1% | [7]; at 1.2 µM -6% | [7]; at 3.7 µM 0% | [7]; at 11.0 µM 7% | [7]; at 33.0 µM 5% | [7]; at 100.0 µM 26% | [8]; [17] 15% | [8]; [18] 14% | [8]; at 50.0 µM 18% | [9]; at 1.2 µM -2% | [9]; at 3.7 µM -2% | [9]; at 11.0 µM -3% | [9]; at 33.0 µM -5% | [9]; at 100.0 µM 2% | [10]; [17] 3% | [10]; [18] 9% | [10]; at 50.0 µM -23% | [11]; at 1.2 µM 3% | [11]; at 3.7 µM 3% | [11]; [17] 22% | [11]; at 11.0 µM 1% | [11]; at 33.0 µM 4% | [11]; [18] 47% | [11]; at 100.0 µM 6% | [12]; at 1.2 µM -1% | [12]; at 3.7 µM -8% | [12]; at 11.0 µM -5% | [12]; at 33.0 µM -6% | [12]; at 100.0 µM 28% | [13]; at 1.2 µM -2% | [13]; at 3.7 µM 1% | [13]; at 11.0 µM 3% | [13]; at 33.0 µM 1% | [13]; at 100.0 µM 20% | [14]; at 1.2 µM -24% | [14]; at 3.7 µM -22% | [14]; at 11.0 µM -17% | [14]; at 33.0 µM -9% | [14]; at 100.0 µM 30% | [15]; [17] 28% | [15]; [18] 57% | [16]; at 1.2 µM -4% | [16]; at 3.7 µM -1% | [16]; at 11.0 µM 7% | [16]; at 33.0 µM -3% | [16]; at 100.0 µM 20%

O=C(/N=N/C(=O)Oc1ccccc1)Oc1ccccc1
active: [5]; [18] 96% | [6]; [18] 97% | [15]; [18] 98%
inactive: [1]; at 1.2 µM -49% | [1]; at 3.7 µM -54% | [1]; at 11.0 µM -52% | [1]; at 33.0 µM -38% | [1]; at 100.0 µM 24% | [2]; at 1.2 µM -57% | [2]; at 3.7 µM -51% | [2]; at 11.0 µM -46% | [2]; at 33.0 µM -32% | [2]; at 100.0 µM 37% | [3]; at 1.2 µM -87% | [3]; at 3.7 µM -110% | [3]; at 11.0 µM -106% | [3]; at 33.0 µM -46% | [3]; at 100.0 µM -82% | [4]; at 1.2 µM -61% | [4]; at 3.7 µM -61% | [4]; at 11.0 µM -63% | [4]; at 33.0 µM -29% | [4]; at 100.0 µM 57% | [5]; at 1.2 µM -81% | [5]; at 3.7 µM -66% | [5]; [17] 30% | [5]; at 11.0 µM -107% | [5]; at 33.0 µM -40% | [5]; at 50.0 µM 56.4% | [5]; at 100.0 µM 45% | [6]; at 1.2 µM -97% | [6]; at 3.7 µM -47% | [6]; [17] 53% | [6]; at 11.0 µM -87% | [6]; at 33.0 µM -52% | [6]; at 50.0 µM 8.5% | [6]; at 100.0 µM -16% | [7]; at 1.2 µM -26% | [7]; at 3.7 µM -26% | [7]; at 11.0 µM -10% | [7]; at 33.0 µM -15% | [7]; at 100.0 µM 5% | [8]; [17] -29% | [8]; [18] 39% | [8]; at 50.0 µM 48.6% | [9]; at 1.2 µM 9% | [9]; at 3.7 µM 22% | [9]; at 11.0 µM 16% | [9]; at 33.0 µM 40% | [9]; at 100.0 µM 40% | [10]; [17] 5% | [10]; [18] 59% | [10]; at 50.0 µM 43.6% | [11]; at 1.2 µM -25% | [11]; at 3.7 µM -29% | [11]; [17] 50% | [11]; at 11.0 µM -17% | [11]; at 33.0 µM 2% | [11]; [18] 69% | [11]; at 50.0 µM 55% | [11]; at 100.0 µM 65% | [12]; at 1.2 µM -46% | [12]; at 3.7 µM -48% | [12]; at 11.0 µM -54% | [12]; at 33.0 µM -39% | [12]; at 100.0 µM 48% | [13]; at 1.2 µM -70% | [13]; at 3.7 µM -85% | [13]; at 11.0 µM -78% | [13]; at 33.0 µM -44% | [13]; at 100.0 µM 3% | [14]; at 1.2 µM -78% | [14]; at 3.7 µM -80% | [14]; at 11.0 µM -35% | [14]; at 33.0 µM -27% | [14]; at 100.0 µM 59% | [15]; [17] 44% | [15]; at 50.0 µM 49% | [16]; at 1.2 µM -44% | [16]; at 3.7 µM -72% | [16]; at 11.0 µM -72% | [16]; at 33.0 µM -58% | [16]; at 100.0 µM 45%

— PubChem BioAssay (NCI)
